The source made the active and inactive calls. Unless noted, no rule for the calls is given here.

Our source for the composite z-score and z-score values is PubChem BioAssay.

Assay [1] relates to Wnt5a (protein binding on small-molecule microarray). In words: Wnt5a binders on small-molecule microarray, primary screen, biophysical, 635/667 nm fluorescence (AID 1142).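 Also: fluorescence read at 667 nm with signal to noise per printed feature.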 To be noted: 635 nm fluorescence, higher = more signal.
Assay [2] can be described thus: cell viability in Huh7 cells, primary screen, cytotoxicity control for HCV replication inhibitor project, CellTiter-Glo luminescence, basal, 48 h (AID 1143).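 Also: Huh7 hepatoma cells carrying a hepatitis C replication reporter with no stimulus; test concentration not given here.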 The settings on record: Huh7 HCV replicon, higher = more signal, called active from +8 up or from −8 down. (Cellular ATP, detected with luciferase, serves as a proxy for viable cell number.)
Assay [3] is described as follows: P. aeruginosa biofilm formation inhibitors, primary screen, PAO1 strain, BacTiter-Glo luminescence, LB-PBS (AID 1144). To be noted: 12 h, higher = more signal.
Assay [4] in a line: CREB reporter modulators without forskolin, primary screen, cell-based, PC12, CRE-LacZ reporter, unstimulated (AID 1145). To be noted: no forskolin, luminescence, 4.5 h, higher = more signal, called active from +8 up or from −8 down.
Assay [5] is described as follows: CREB reporter modulators under forskolin, primary screen, cell-based, PC12, CRE-LacZ reporter, forskolin-stimulated (AID 1146).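 Also: PC12 cells with 6xCRE LacZ reporter stimulated by forskolin 10 µM; beta-galactosidase reporter signal reflecting CREB driven transcription.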 To be noted: luminescence, 4.5 h, higher = more signal, called active from +8 up or from −8 down.
The target in assay [6] is Streptavidin (Streptomyces avidinii) (UniProt P22629). Description: streptavidin binders on small-molecule microarray, primary screen, artefact control for SMM compound annotation, biophysical, 635/667 nm fluorescence (AID 1147).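 Also: signal reflects streptavidin binding to arrayed compounds as a control protein.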 To be noted: streptavidin binding, higher = more signal.
Chain of Streptavidin (Streptomyces avidinii) (P22629 whole entry, looked up): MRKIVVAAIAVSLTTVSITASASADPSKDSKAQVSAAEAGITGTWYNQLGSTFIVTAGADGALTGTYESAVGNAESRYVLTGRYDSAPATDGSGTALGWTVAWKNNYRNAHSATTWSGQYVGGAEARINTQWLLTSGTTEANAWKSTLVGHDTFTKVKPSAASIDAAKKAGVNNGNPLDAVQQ
Assay [7] can be described thus: small-molecule binders of probe aInhba, primary screen, biochemical, small-molecule microarray, 635/667 nm fluorescence (AID 1148).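 Also: score merges 667nm spot fluorescence with signal-to-noise for antibody binding to printed compounds.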 The settings on record: higher = more signal.
For assay [8], the target named is Torsin-1A (Homo sapiens) (UniProt O14656). Description: torsin A binders from cell lysate, primary screen, small-molecule microarray, wild-type, 635/667 nm (AID 1149). The settings on record: COS7 hTOR1A-WT lysate, 635 nm fluorescence, higher = more signal.
Chain of Torsin-1A (Homo sapiens) (O14656 whole entry, looked up): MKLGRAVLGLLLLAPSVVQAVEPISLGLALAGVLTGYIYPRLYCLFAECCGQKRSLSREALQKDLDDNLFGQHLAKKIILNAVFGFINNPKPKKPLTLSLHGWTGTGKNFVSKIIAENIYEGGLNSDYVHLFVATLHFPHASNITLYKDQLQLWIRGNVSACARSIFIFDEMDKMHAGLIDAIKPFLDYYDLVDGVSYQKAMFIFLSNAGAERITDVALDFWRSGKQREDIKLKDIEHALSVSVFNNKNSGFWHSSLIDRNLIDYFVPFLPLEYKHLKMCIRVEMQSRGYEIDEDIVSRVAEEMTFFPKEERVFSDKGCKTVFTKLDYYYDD
Assay [9] shares this target. Description: small-molecule binders of mutant TOR1A in lysate, primary screen, cell lysate, small-molecule microarray, COS7 lysate, 635/667 nm fluorescence (AID 1150).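 Also: score pools 667 nm emission and signal to noise measuring lysate protein binding.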 To be noted: COS7 hTOR1A mutant lysate, 635 nm fluorescence, higher = more signal.
For assay [10], the system named is Sonic hedgehog protein (Shh). Description: small-molecule binders of Shh protein, primary screen, biochemical, small-molecule microarray, 635/667 nm fluorescence (AID 1151).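 Also: Shh protein binding to compounds spotted on small-molecule microarray slides; score combines spot fluorescence intensity with signal-to-noise across triplicate slides.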 The settings on record: small-molecule microarray binding, 635 nm fluorescence; higher = more signal.
The nature of assay [11]: E. coli DRC41 culture turbidity changes, primary screen, E. coli filamentation inducer project, strain DRC41, OD650, 48 h (AID 1152).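 Also: E. coli MC1000 strain DRC41 lacking acrAB efflux pump and sulA.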 To be noted: E. coli DRC41 (acrAB sulA), higher = more signal, called active from +8 up or from −8 down.
Assay [12] can be described thus: small-molecule binders of probe aLefty1, primary screen, biochemical, small-molecule microarray, 635/667 nm fluorescence (AID 1153).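 Also: score merges spot fluorescence with signal-to-noise ratio from the scanned slide images.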 The settings on record: higher = more signal.
Assay [13] in a line: PSAC antagonists in infected red cells, primary screen, cell-based, P. falciparum Indochina, OD700, 1 h (AID 1154). To be noted: P. falciparum Indochina infected RBC osmotic lysis, higher = more signal, called active from +8 up or from −8 down.
A short description of assay [14]: PSAC antagonists in infected red cells, primary screen, cell-based, P. falciparum Indochina, OD700, 2 h (AID 1155).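 Also: lysis reports solute entry through the parasite surface anion channel PSAC; channel blockers reduce lysis of infected cells.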 To be noted: P. falciparum Indochina infected erythrocytes, osmotic lysis OD700; higher = more signal, called active from +8 up or from −8 down.
Assay [15] is described as follows: osmotic lysis modulators in infected erythrocytes, primary screen, PSAC antagonist project, cell-based, P. falciparum Indochina, OD700, 3 h (AID 1156). The settings on record: higher = more signal, called active from +8 up or from −8 down.
A short description of assay [16]: PSAC antagonists in infected red cells, primary screen, cell-based, P. falciparum Indochina, OD700, 18 h (AID 1157). To be noted: P. falciparum Indochina infected erythrocytes, osmotic lysis OD700, 18 h; higher = more signal, called active from +8 up or from −8 down.
The nature of assay [17]: modulators of S6 phosphorylation in cells, primary screen, cell-based, A549, cytoblot, luminescence, serum-stimulated (AID 1158).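 Also: serum-stimulated A549 lung adenocarcinoma cells; signal is phosphorylated S6 detected by cytoblot immunostaining with HRP secondary.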 The settings on record: A549 phospho-S6 cytoblot, 5 h, higher = more signal.
For assay [18], the target named is NADPH oxidase 2 (Homo sapiens) (UniProt P04839). Description: NOX2-dependent H2O2 signal modulators, primary screen, NOX inhibitor project, cell-based, HEK293-NOX2, PMA-stimulated, Amplex Red fluorescence (AID 1159). Also: test concentration not given here. The settings on record: 45 min, higher = more signal, called active from +8 up or from −8 down.
Chain of NADPH oxidase 2 (Homo sapiens) (P04839 whole entry, looked up): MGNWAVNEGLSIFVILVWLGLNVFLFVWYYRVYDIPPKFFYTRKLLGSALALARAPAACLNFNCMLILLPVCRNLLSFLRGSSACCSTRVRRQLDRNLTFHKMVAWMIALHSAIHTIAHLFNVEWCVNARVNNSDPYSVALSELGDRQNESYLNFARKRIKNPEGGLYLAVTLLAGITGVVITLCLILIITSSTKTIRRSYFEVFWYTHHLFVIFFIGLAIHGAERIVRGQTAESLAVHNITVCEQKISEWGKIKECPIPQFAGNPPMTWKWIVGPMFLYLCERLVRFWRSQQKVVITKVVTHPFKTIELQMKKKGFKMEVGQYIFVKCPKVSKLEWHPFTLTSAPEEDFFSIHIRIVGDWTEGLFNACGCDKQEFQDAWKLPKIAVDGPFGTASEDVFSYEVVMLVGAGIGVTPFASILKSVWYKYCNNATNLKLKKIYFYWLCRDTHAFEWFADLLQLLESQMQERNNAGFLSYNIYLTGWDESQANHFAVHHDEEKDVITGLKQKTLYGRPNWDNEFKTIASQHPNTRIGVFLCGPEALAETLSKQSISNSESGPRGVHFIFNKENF
Assay [19] addresses NADPH oxidase 4 (Homo sapiens) (UniProt Q9NPH5). Description: NOX4-dependent H2O2 signal modulators, primary screen, NOX inhibitor project, cell-based, HEK293-NOX4, tetracycline-induced, Amplex Red fluorescence (AID 1160). To be noted: 45 min, higher = more signal, called active from +8 up or from −8 down.
The target of assay [20] is NADPH oxidase 5 (Homo sapiens) (UniProt Q96PH1). In words: NOX5-dependent H2O2 signal modulators, primary screen, NOX inhibitor project, cell-based, HEK293-NOX5, Amplex Red fluorescence (AID 1161). To be noted: HEK293-NOX5, ionomycin, 45 min, higher = more signal.
Chain of NADPH oxidase 5 (Homo sapiens) (Q96PH1 whole entry, looked up): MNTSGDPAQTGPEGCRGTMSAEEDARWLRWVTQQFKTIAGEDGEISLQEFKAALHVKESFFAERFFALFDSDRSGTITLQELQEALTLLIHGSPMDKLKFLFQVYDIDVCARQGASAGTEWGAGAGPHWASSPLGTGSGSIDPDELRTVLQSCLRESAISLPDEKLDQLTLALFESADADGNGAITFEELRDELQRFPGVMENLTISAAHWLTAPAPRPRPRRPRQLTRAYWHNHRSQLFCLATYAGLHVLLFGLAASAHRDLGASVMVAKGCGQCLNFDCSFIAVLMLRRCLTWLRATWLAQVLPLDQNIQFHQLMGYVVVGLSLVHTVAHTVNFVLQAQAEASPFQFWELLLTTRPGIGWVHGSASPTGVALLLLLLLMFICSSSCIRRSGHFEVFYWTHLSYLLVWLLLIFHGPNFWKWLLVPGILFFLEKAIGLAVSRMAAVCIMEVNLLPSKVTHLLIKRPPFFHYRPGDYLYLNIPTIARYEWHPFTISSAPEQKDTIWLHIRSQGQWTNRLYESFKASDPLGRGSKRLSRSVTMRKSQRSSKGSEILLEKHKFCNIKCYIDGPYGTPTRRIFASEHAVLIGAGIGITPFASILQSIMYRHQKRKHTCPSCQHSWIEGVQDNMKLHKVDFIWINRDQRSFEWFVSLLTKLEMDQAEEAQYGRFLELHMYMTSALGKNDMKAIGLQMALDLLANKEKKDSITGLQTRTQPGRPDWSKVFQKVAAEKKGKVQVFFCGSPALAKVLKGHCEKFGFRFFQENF

Chain of NADPH oxidase 4 (Homo sapiens) (Q9NPH5 whole entry, looked up): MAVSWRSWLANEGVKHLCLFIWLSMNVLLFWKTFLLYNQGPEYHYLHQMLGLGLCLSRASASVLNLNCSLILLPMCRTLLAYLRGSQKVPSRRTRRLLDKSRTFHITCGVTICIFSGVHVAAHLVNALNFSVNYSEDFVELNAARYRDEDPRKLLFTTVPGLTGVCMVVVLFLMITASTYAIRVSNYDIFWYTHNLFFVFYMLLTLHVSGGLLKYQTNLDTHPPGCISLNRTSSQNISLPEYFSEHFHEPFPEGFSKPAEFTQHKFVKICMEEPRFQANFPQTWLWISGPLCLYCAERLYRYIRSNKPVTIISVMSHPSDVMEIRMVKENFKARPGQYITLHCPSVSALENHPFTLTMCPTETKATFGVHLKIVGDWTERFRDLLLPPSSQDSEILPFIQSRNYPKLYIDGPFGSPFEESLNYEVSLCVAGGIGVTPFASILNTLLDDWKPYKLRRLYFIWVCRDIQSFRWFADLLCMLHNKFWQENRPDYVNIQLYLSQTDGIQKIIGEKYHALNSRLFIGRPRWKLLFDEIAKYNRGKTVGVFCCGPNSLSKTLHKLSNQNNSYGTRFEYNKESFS

Consider `O=C1OCC=C[C@H]2OC34C=CCN(Cn5nnc6ccccc65)C(=O)[C@H]3N(CCO)C(=O)[C@@H]4[C@@H]12` (stereo not given in full), for which the composite z-score was -0.26 in assay [1]; -1.02 in assay [6]; -0.208 in [7]; 1.09 with Torsin-1A (Homo sapiens) [8]; -1.8 in the assay with Torsin-1A (Homo sapiens) [9]; -0.793 in assay [10]. The composite z-score in assay [12] is -0.101. Moreover, the z-score in [2] is 0.473 (inactive); in assay [3] it was 1.43 (inactive); in [4] it was 0.455 (inactive); in assay [5], 0.792 (inactive); in [11] it was -0.683 (inactive); in [13] it was 0.813 (inactive). The z-score was 0.531 (inactive) in [14]; 0.268 (inactive) in [15]; 0.55 (inactive) in [16]; -0.376 in assay [17]; 1.17 (inactive) in assay [18]; 0.99 (inactive) in [19]. The same molecule displayed a z-score in assay [20] of 1.38.

As for `C[N+](C)(C)CCCC[C@@H]1NC(=O)[C@H]2C[C@@H](C(=O)NCCCCCN)[C@@H](c3ccc(O)cc3)N2C1=O`, the composite z-score in assay [1] turned out to be 0.801; in assay [6] it was 2.29; in assay [7], 0.228; with Torsin-1A (Homo sapiens) [8], 0.926; with Torsin-1A (Homo sapiens) [9], 0.6; in assay [10] it was 2.17. This molecule returned a composite z-score in assay [12] of 0.14. Moreover, the z-score in assay [2] was -0.147 (inactive); in assay [3] it was 0.69 (inactive); in [4], 1.11 (inactive); in assay [5], 0.466 (inactive); in assay [11] it was 0.108 (inactive); in [13], 0.105 (inactive). The z-score in [14] is 0.0643 (inactive); in assay [15], -3.73 (inactive); in assay [16], -0.0429 (inactive); in [17], -0.0286; in assay [18] it was 0.081 (inactive); in assay [19] it was -0.0444 (inactive). For the same molecule, the z-score in [20] worked out at 0.204.

As to `COc1cccc(C)c1NC(=O)O[C@H]1[C@H](OC(=O)Nc2ccc3c(c2)OCO3)[C@H](OC(=O)Nc2ccc3c(c2)OCO3)[C@@H](OC)O[C@@H]1CO`, the composite z-score in assay [1] was 0.469; in assay [6] it was 1.2; in [7], 0.226; with Torsin-1A (Homo sapiens) [8] it was -0.148; with Torsin-1A (Homo sapiens) [9] it was 0.533; in assay [10] it was 2.02. The same molecule returned a composite z-score in assay [12] of 0.855. For the same molecule, the z-score in [2] was -2.59 (inactive); in assay [3], 1.05 (inactive); in assay [4] it was 0.558 (inactive); in assay [5], -1.04 (inactive); in assay [11], -0.66 (inactive); in [13], 10.7 (active). Moreover, the z-score in assay [14] was 1.4 (inactive); in assay [15], 1.14 (inactive); in [16] it was 0.691 (inactive); in assay [17] it was -0.0632; in [18] it was -1.52 (inactive); in assay [19], -0.848 (inactive). The z-score in [20] is -1.37.

Regarding `C=CC[C@]1(C(N)=O)N=C(c2ccc(OCCCO)cc2)O[C@H]1c1ccccc1N=[N+]=[N-]`, the composite z-score is 0.423 in [1]; 0.489 in assay [6]; 0.0857 in [7]; 0.534 with Torsin-1A (Homo sapiens) [8]; 1.62 with Torsin-1A (Homo sapiens) [9]; 0.0211 in assay [10]. This molecule showed a composite z-score in assay [12] of 0.408. Also, the z-score was -1.05 (inactive) in assay [2]; 0.348 (inactive) in assay [3]; 0.432 (inactive) in assay [4]; -1.81 (inactive) in assay [5]; 2.21 (inactive) in assay [11]; 33.4 (active) in [13]. The z-score was 30.8 (active) in [14]; 2.17 (inactive) in assay [15]; 9.7 (active) in [16]; -0.0547 in assay [17]; -1.77 (inactive) in assay [18]; 0.627 (inactive) in assay [19]. In assay [20], this molecule displayed a z-score of 0.189.

`O=C1O[C@@H](c2ccccc2)[C@@H](c2ccccc2)N2[C@@H](c3ccc(OCCO)cc3)[C@]3(C(=O)Nc4ccc(C#CC5=CCCCC5)cc43)[C@@H](C(=O)Nc3nc4ccccc4s3)[C@H]12`: the composite z-score was 0.256 in assay [1]; 0.549 in assay [6]; -0.145 in [7]; -0.0561 with Torsin-1A (Homo sapiens) [8]; 0.0025 in the assay with Torsin-1A (Homo sapiens) [9]; 1.43 in assay [10]. In assay [12], the composite z-score was -0.0857. The z-score in assay [2] was -1.89 (inactive); in assay [3] it was -1.2 (inactive); in assay [4], -0.698 (inactive); in assay [5], -0.797 (inactive); in [11], -0.558 (inactive); in assay [13], 1.88 (inactive). The z-score in assay [14] is 2.03 (inactive); in [15], 1.92 (inactive); in assay [16], 2.11 (inactive); in [17], -0.579; in [18], 1.01 (inactive); in [19], -0.188 (inactive). Besides, the z-score in assay [20] stood at 0.0226.
